Assay outcomes (PubChem)
USP28 block: human USP28 deubiquitinase inhibition | actives 3% (n = 47,000) | purified USP28, Ub-rhodamine cleavage fluorescence, 30 min | inhibition, % at 25 µM | Q96RU2
USP17 inh: inhibitors of human USP17 deubiquitinase. A8MUK1. purified USP17, Ub-rhodamine cleavage fluorescence, 3 h. inhibition, % at 50 µM. actives 6.5% (n = 47,000)
Target sequence (A8MUK1 whole entry, looked up): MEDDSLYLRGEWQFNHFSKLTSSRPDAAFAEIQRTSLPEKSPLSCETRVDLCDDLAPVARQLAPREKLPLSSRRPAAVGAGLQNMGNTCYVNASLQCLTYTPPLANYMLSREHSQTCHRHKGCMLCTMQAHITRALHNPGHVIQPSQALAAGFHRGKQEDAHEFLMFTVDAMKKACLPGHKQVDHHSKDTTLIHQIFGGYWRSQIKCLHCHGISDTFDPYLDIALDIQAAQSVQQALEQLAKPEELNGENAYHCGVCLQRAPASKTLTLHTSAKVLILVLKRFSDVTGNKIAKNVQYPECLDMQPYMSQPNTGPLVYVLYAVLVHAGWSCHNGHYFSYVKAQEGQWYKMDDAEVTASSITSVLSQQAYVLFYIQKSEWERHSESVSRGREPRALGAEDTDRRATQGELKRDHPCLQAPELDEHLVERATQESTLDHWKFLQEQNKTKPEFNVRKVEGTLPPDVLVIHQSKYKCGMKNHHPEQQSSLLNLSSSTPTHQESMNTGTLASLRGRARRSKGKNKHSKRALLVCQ
USP30 inh: blocks human USP30 ubiquitin-rhodamine cleavage | inhibition, % at 25 µM | purified USP30, Ub-rhodamine cleavage fluorescence | Q70CQ3 | AID 1645860 | actives 5.3% (n = 47,000)
Hits are given with their value; i = inactive; nt = no result shown. The list is not random: actives were taken first. Their share in the collection is about 11%. No stated cut-off is given here; in the data, active means inhibition above about 30%; inactive means the rest.

SMILES	USP28 block	USP17 inh	USP30 inh
Cc1cc(C(=O)N2CC(C(=O)Nc3ccc(Br)cc3C)C2)no1	i	i	i
COc1ccccc1-c1noc(-c2nn(-c3ccc(C)c(C)c3)ccc2=O)n1	i	i	i
COc1cc(C2=NO[C@]3(C(=O)Nc4ccccc43)[C@H]2C(=O)c2ccc(C)cc2)ccc1OCC#N	i	43	i
O=C(CC(C(=O)c1ccccc1)c1cccs1)c1ccc(Cl)cc1 (centres undefined)	i	i	i
O=c1c2cnc3nc(-c4cccnc4)nn3c2ccn1C1CCCCC1	i	i	i
Cn1cccc1C(=O)Nc1cnn(-c2ncc(N3CCCC3)cn2)c1	i	31	i
COc1ccc(C(=O)C(=O)Nc2ccccc2)c(O)c1	i	i	i
CCN1C(=O)COc2ccc(-c3noc(-c4ccnn4C)n3)cc21	i	i	i
CC(C)C[C@@H]1NC(=O)[C@H](CCCN)NC(=O)[C@H](C(C)C)NC(=O)[C@H](Cc2ccc(O)cc2)NC(=O)[C@H](CCC(N)=O)NC(=O)[C@H](CC(N)=O)NC(=O)[C@@H](Cc2ccccc2)NC(=O)[C@H](Cc2ccccc2)NC(=O)[C@@H]2CCCN2C(=O)[C@@H](Cc2ccccc2)NC1=O	39.4	i	i
CO[C@H]1C[C@@H]2CC[C@@H](C)[C@@](O)(O2)C(=O)C(=O)N2CCCC[C@H]2C(=O)O[C@@H]([C@H](C)C[C@@H]2CC[C@@H](O)[C@H](OC)C2)CC(=O)[C@H](C)/C=C(\C)[C@@H](O)CC(=O)[C@H](C)C[C@H](C)/C=C/C=C/C=C/1C	i	i	i
N#Cc1ccc(C(=O)NC2CC(=O)N(C3CCCC3)C2)cc1 (centres undefined)	i	i	i
CC(C)Nc1nc(N2CCC(N3CCCCC3)CC2)nc2c1cnn2C	nt	i	nt
Cc1cc(=O)oc2c(C)c(OCC(=O)NCc3ccccn3)ccc12	i	i	i
Cc1cc(C(=O)N2CCC(C(=O)Nc3ccc4c(c3)OCO4)CC2)c2ccccc2n1	i	i	i
CC1=N[C@@]2(CC[C@@H]3CN(C(=O)Nc4ccc(F)cc4)C[C@@H]32)C(=O)N1CC1CC1	i	i	i
O=C(CCc1nnc2n(CCc3ccccc3)c(=O)c3ccccc3n12)N1CCN(C(=O)c2ccco2)CC1	i	i	i
Cn1c(=O)c2c(SCC(=O)N3CCCC3)nc(-c3cccc(Cl)c3)nc2n(C)c1=O	i	i	i
COc1ccccc1CNC(=O)c1ccccc1OCc1ccccc1Cl	i	i	32
O=C(Nc1ccc(F)cc1F)N1CCN(c2cc(-c3ccncc3)[nH]n2)CC1	i	nt	41
CC(C)c1cccc(OCCOCCN2CCNCC2)c1	48	i	i
COc1cc(C)cc2oc(=O)c(CC(=O)N3CCC[C@H]3C(=O)O)c(C)c12	i	i	i
CC(NC(=O)c1ccc2ccccc2n1)c1ccccc1 (centres undefined)	i	i	44
Cc1ccc(Cn2c(=O)c3ccccc3n3c(CCC(=O)N4CCOCC4)nnc23)cc1	i	i	i
O=C(CCc1cscn1)N1CCCCC1Cn1cccn1 (centres undefined)	i	i	i
O=C(NCCc1c[nH]c2ccccc12)c1noc2c1CCc1sccc1-2	i	32	i
SMILES	USP28 block	USP17 inh	USP30 inh
CC(C)(C)c1ccc(NC(=O)CCn2ccc(=O)[nH]c2=O)cc1	i	i	40
Cc1ccc2nc(-c3cccc(NC(=O)C(C)C)c3)[nH]c2c1	i	49	i
Cc1cc(NC(=O)COc2ccc3oc4c(c3c2)CCCC4)n(-c2ccccc2)n1	nt	73.0	nt
Cc1cc(C)c(S(=O)(=O)Nc2cc(C(=O)O)c(F)cc2F)c(C)c1	i	i	i
CCN(CC)C(=O)Cn1cc(S(=O)(=O)Cc2c(F)cccc2Cl)c2ccccc21	i	i	38
COc1ccccc1Nc1ncc(C(=O)N2CCN(c3cccc(C)c3C)CC2)c2ccccc12	i	i	i
O=C(Oc1ccc2oc3ccccc3c2c1)C1CCCN1S(=O)(=O)c1ccc(Cl)cc1 (centres undefined)	i	i	i
O=C1COc2ccc(C(=O)Nc3cccc4ncccc34)cc2N1	i	37	i
CCn1c(=O)c2sc(N3CCCC3)nc2n(CC(=O)Nc2cc(F)ccc2C)c1=O	i	i	i
O=C(COc1ccccc1-c1nnc(-c2ccccc2)o1)NCc1ccc2c(c1)OCO2	i	i	i
CCCN1CCn2cc(S(=O)(=O)Nc3ccc(C)cc3)cc2C1=O	i	i	i
CCOc1ccc(NS(=O)(=O)c2ccc(NC(=O)COc3ccccc3C)cc2)cc1	i	i	43
N#Cc1cccc(NC(=O)N2CCC(CCOc3ccccc3)CC2)c1	i	i	33
Cc1nc(C)c(-c2ccc(SCC(=O)Nc3ccc4c(c3)OCCO4)nn2)s1	i	i	i
COc1ccc(CCNC(=O)CSc2nnc(CNC(=O)COc3ccc(Cl)cc3)o2)cc1OC	i	46	34
Cc1ccc(OCC(=O)Nc2c(C)nc3sccn3c2=O)c(C)c1	i	i	i
CCN1C(=O)CCc2cc(NC(=O)c3ccccc3)ccc21	i	nt	i
COc1ccc(C(=O)Nc2nc(-c3ccc4c(c3)NC(=O)CO4)c(C)s2)cc1OC	i	58	i
COC(=O)c1cc(NC(=O)/C=C/c2ccc(Cl)cc2)ccc1N1CCOCC1	50	i	i
O=C(CCc1nnc2ccc(N3CCOCC3)nn12)Nc1ccccc1F	i	i	i
COc1ccc(S(=O)(=O)N2CCn3nc(C(C)(C)C)cc3C2)cc1	i	i	i
Cc1c(Cl)cccc1NS(=O)(=O)c1ccc2[nH]cc(C(=O)N3CCCCCC3)c(=O)c2c1	i	i	i
N#Cc1cccc(C(=O)Nc2cccc(Oc3ccccc3)c2)c1	i	i	i
Cc1ccc(C)c(CN2CCC(CNC(=O)CCc3nnc4ccc(N5CCCCC5)nn34)CC2)c1	33	i	i
CCc1ccccc1S(=O)(=O)N1CCN(c2nc3ccncc3n(C)c2=O)CC1	i	i	i
SMILES	USP28 block	USP17 inh	USP30 inh
Cc1cc(NC(=O)Cn2c(C)cc(-c3nnc(C4CC4)o3)c2C)ccc1F	i	35	44
Cc1ccc(NC(=O)CN2CCC3(CCC2=O)NC(=O)c2ccccc2N3)cc1Cl (centres undefined)	i	i	i
COc1ccccc1CNC(=O)CC1c2ncccc2C(=O)N1c1ccccc1 (centres undefined)	i	i	i
CCOc1ccc(N2CC(CNS(=O)(=O)c3cccc(F)c3)CC2=O)cc1 (centres undefined)	i	i	i
O=c1c2cnc3ncnn3c2ccn1CCc1ccccc1	i	i	i
COc1ccc(-c2csc3ncnc(OCC(=O)Nc4ccc5c(c4)OCO5)c23)cc1OC	i	i	i
Cc1occ(O)c(=O)c1O	i	i	i
COc1ccc(NC(=O)Cn2cc(C(=O)c3ccc(F)cc3)c(=O)c3cc(C)ccc32)cc1OC	i	i	i
CC(=O)N1CCC(N2CCCC2c2cncc(Oc3cccnc3C)n2)CC1 (centres undefined)	i	nt	i
Cc1nc(C(=O)N[C@@H](C)C(=O)NCc2ccc3c(c2)OCO3)cc2c1[nH]c1ccccc12	i	57	i
Cc1cc(C(N)=O)nc(C2(C)CCCN2C(=O)c2ccc(F)cc2)n1 (centres undefined)	i	i	i
CC(C)C(NS(=O)(=O)c1ccc2c(c1)OCCO2)C(=O)Nc1ccc(N2CCOCC2)cc1 (centres undefined)	i	i	i
Cc1ccc(NC(=O)c2oc3ccccc3c2NC(=O)COc2ccc(C)cc2)cc1	i	i	i
COc1cccc(C(=O)Nc2cccc(-c3nc4cnccc4o3)c2)c1	nt	55	nt
CC(C)c1nc(-c2ccc3c(c2)nnn3CCN2CCOCC2)no1	i	i	i
